Records with an inconclusive call do not appear. Calls of active or inactive are those of the source. Unless noted, calls follow the shape of the full dose curve.
What was measured:
[1] = qHTS for Inhibitors of the Functional Ribonucleoprotein Complex (vRNP) of Lassa (LASV) Arenavirus: LASV Primary Screen - GLuc reporter signal (AID 1347082; calls by dose curve; tested in HEK293 reporter line; also: nearly all actives have a fitted effect of over 60% in size)
[2] = qHTS for Inhibitors of the Functional Ribonucleoprotein Complex (vRNP) of Lassa (LASV) Arenavirus: Viability assay - alamar blue signal for LASV Primary Screen (AID 1347083; calls by dose curve; tested in HEK293 reporter line; also: nearly all actives have a fitted effect of over 80% in size)
[3] = qHTS for Inhibitors of the Functional Ribonucleoprotein Complex (vRNP) of Lymphocytic Choriomeningitis Arenaviruses (LCMV): Viability assay - alamar blue signal for LCMV Primary Screen (AID 1347085; calls by dose curve; tested in HEK293 reporter line; also: nearly all actives have a fitted effect of over 80% in size)
[4] = biological target: Nucleoprotein (Lymphocytic choriomeningitis virus (strain Armstrong)) (UniProt P09992); test: qHTS for Inhibitors of the Functional Ribonucleoprotein Complex (vRNP) of Lymphocytic Choriomeningitis Arenaviruses (LCMV): LCMV Primary Screen - GLuc reporter signal (AID 1347086); also: nearly all actives have a fitted effect of over 70% in size
% is scaled to controls: 0 for no effect and ±100 for the full control effect.
Also: series mostly up to about 57 µM.

Chain of Nucleoprotein (Lymphocytic choriomeningitis virus (strain Armstrong)) (P09992 whole entry, looked up): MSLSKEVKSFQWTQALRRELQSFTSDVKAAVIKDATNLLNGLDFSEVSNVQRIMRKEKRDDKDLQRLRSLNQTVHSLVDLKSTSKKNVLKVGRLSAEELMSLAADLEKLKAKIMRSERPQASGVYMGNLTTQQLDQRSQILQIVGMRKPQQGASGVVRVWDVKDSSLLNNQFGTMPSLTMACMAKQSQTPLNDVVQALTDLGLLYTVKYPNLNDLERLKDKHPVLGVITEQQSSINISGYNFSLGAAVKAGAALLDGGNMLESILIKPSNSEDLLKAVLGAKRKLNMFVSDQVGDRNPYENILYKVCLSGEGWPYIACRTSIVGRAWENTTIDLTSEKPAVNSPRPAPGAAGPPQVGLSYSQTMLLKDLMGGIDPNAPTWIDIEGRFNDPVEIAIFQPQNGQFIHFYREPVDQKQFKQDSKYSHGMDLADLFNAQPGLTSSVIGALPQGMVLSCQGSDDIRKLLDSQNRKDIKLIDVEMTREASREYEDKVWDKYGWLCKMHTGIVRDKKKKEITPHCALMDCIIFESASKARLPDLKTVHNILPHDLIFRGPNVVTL

CC(C)(C)C(=O)C(Oc1ccc(Cl)cc1)n1ccnc1 (centres undefined)
inactive: Potency [1] | Potency [2] | Potency [3] | Potency [4]

Cc1ccc(Cl)c(OCC(O)CNC(C)(C)C)c1 (centres undefined)
inactive: Potency [1] | Potency [2] | Potency [3] | Potency [4]

NC(N)=NCCC[C@H](N)C(=O)O
inactive: Potency [1] | Potency [2] | Potency [3] | Potency [4]

COC(=O)[C@H]1[C@H]2C[C@@H]3c4[nH]c5cc(OC)ccc5c4CCN3C[C@H]2C[C@@H](OC(=O)COc2ccc(OC)cc2)[C@@H]1OC
inactive: Potency [1] | Potency [2] | Potency [3] | Potency [4]

Clc1ccc2c(c1)CCc1cccnc1C2=C1CCNCC1
inactive: Potency [1] | Potency [2] | Potency [3] | Potency [4]

NS(=O)(=O)c1ccc(N2CCCCS2(=O)=O)cc1
inactive: Potency [1] | Potency [2] | Potency [3] | Potency [4]

CCOC(=O)C(C)(C)Oc1ccc(Cl)cc1
inactive: Potency [1] | Potency [2] | Potency [3] | Potency [4]

CN(C)C/C=C(/c1ccc(Br)cc1)c1cccnc1
inactive: Potency [1] | Potency [2] | Potency [3] | Potency [4]

CCC(C(=O)OCCOCCN(CC)CC)c1ccccc1 (centres undefined)
inactive: Potency [1] | Potency [2] | Potency [3] | Potency [4]

O=c1[nH]c(=O)c2[nH]c(=O)[nH]c2[nH]1
inactive: activity change, negative = inhibition [1] -5.36% [at 11.5 µM] | activity change, negative = reduced viability [2] 13.2% [at 11.5 µM] | activity change, negative = lower viability [3] -14.6% [at 11.5 µM] | activity change, negative = inhibition [4] 20.2% [at 11.5 µM]

CCOC(=O)CN1CCCC1=O
inactive: Potency [1] | Potency [2] | Potency [3] | Potency [4]

CC(C)[C@@H]1CC[C@@H](C)CC1=O
inactive: Potency [1] | Potency [2] | Potency [3] | Potency [4]

C[N+]1(CC2COC(c3ccccc3)(C3CCCCC3)O2)CCCCC1 (centres undefined)
inactive: Potency [1] | Potency [2] | Potency [3] | Potency [4]

CCCCC(=O)O[C@]1(C(=O)CO)[C@@H](C)C[C@H]2[C@@H]3CCC4=CC(=O)C=C[C@]4(C)[C@@]3(F)[C@@H](O)C[C@@]21C
inactive: Potency [1] | Potency [2] | Potency [3] | Potency [4]

CCCC(=O)O[C@]1(C(=O)CC)CC[C@H]2[C@@H]3CCC4=CC(=O)CC[C@]4(C)[C@H]3[C@@H](O)C[C@@]21C
inactive: Potency [1] | Potency [2] | Potency [3] | Potency [4]

CCc1cccc(N(C)C(N)=Nc2cccc3ccccc23)c1
inactive: Potency [1] | Potency [2] | Potency [3] | Potency [4]

CC(Cc1cccc(C(F)(F)F)c1)NCCOC(=O)c1ccccc1 (centres undefined)
inactive: Potency [1] | Potency [2] | Potency [3] | Potency [4]

Cc1c(N(C)C)c(=O)n(-c2ccccc2)n1C
inactive: Potency [1] | Potency [2] | Potency [3] | Potency [4]

CCOC(=O)OCC/C(SC(=O)OCC)=C(\C)N(C=O)Cc1cnc(C)nc1N
inactive: Potency [1] | Potency [2] | Potency [3] | Potency [4]

Oc1ccc(Cl)cc1Sc1cc(Cl)ccc1O
inactive: Potency [1] | Potency [2] | Potency [3] | Potency [4]

O=C1c2ccccc2C(=O)C1c1ccccc1
inactive: Potency [1] | Potency [2] | Potency [3] | Potency [4]

CCC(C(=O)OCCN1CCOC(c2ccccc2)C1C)c1ccccc1 (centres undefined)
inactive: Potency [1] | Potency [2] | Potency [3] | Potency [4]

CCCC(=O)O[C@]1(C(=O)CCl)[C@@H](C)C[C@H]2[C@@H]3CCC4=CC(=O)C=C[C@]4(C)[C@@]3(F)C(=O)C[C@@]21C
inactive: Potency [1] | Potency [2] | Potency [3] | Potency [4]

O=C(CCNNC(=O)c1ccncc1)NCc1ccccc1
inactive: Potency [1] | Potency [2] | Potency [3] | Potency [4]

Cc1nc(C2CCCCC2)c(-c2ccc(S(N)(=O)=O)c(F)c2)o1
inactive: Potency [1] | Potency [2] | Potency [3] | Potency [4]

c1ccc2[nH]c(-c3cscn3)nc2c1
inactive: Potency [1] | Potency [2] | Potency [3] | Potency [4]

CCc1oc2ccccc2c1C(=O)c1cc(Br)c(O)c(Br)c1
inactive: Potency [1] | Potency [2] | Potency [3] | Potency [4]

O=C1c2cccc(O)c2C(=O)c2c(O)cccc21
inactive: Potency [1] | Potency [2] | Potency [3] | Potency [4]

CN(C)C(=O)CNC(=O)Cc1ccccc1
inactive: Potency [1] | Potency [2] | Potency [3] | Potency [4]

Cc1ccc(CCn2c3c(c4cc(Cl)ccc42)CN(C)CC3)cn1
inactive: Potency [1] | Potency [2] | Potency [3] | Potency [4]

CC(C)(C)C(=O)OCOC(=O)[C@@H]1N2C(=O)[C@@H](NC(=O)[C@H](N)c3ccccc3)[C@H]2SC1(C)C
inactive: Potency [1] | Potency [2] | Potency [3] | Potency [4]

Cc1cccc(Nc2cc(Cl)nc(SCC(=O)O)n2)c1C
inactive: Potency [1] | Potency [2] | Potency [3] | Potency [4]

CCCNC(C)(C)COC(=O)c1ccccc1
inactive: Potency [1] | Potency [2] | Potency [3] | Potency [4]

COC(=O)C1=C(C)NC(C)=C(C(=O)O[C@@H]2CCCN(Cc3ccccc3)C2)[C@@H]1c1cccc([N+](=O)[O-])c1
inactive: Potency [1] | Potency [2] | Potency [3] | Potency [4]

OC(CCN1CCCCC1)(c1ccccc1)C1CC2C=CC1C2 (centres undefined)
inactive: Potency [1] | Potency [2] | Potency [3] | Potency [4]

CCOC(=O)[C@H](CCc1ccccc1)N[C@H]1CCc2ccccc2N(CC(=O)O)C1=O
inactive: Potency [1] | Potency [2] | Potency [3] | Potency [4]
